# Compounds with a hit are over-represented: about 4.8% of the library has one in this group of screens.
# DRD3 agonist: D3 dopamine receptor (human) agonism. D3R DiscoveRx beta-arrestin cells, luminescence, 90 min. max activation, %. actives 0.58% (n = 410,000). AID 652048; in the data active = max activation above about 30%; also: 0% is about no effect
# Target sequence (P35462 whole entry, looked up): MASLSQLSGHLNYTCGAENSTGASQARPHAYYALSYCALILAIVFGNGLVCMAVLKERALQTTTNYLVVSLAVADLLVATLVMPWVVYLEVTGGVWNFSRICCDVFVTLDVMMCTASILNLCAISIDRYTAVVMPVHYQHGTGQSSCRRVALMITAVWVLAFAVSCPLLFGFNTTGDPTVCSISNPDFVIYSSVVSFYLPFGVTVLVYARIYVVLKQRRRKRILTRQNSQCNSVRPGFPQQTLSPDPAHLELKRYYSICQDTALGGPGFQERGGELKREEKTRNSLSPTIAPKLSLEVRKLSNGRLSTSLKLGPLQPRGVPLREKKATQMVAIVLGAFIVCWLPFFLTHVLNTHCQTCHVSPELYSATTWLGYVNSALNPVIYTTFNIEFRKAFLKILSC
#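 Agonist-mode cell screen: cells plated at 1500/well and incubated overnight at 37 °C, then exposed to library compounds for 90 min at 37 °C. Detection reagent was added for 30–60 min at room temperature, and luminescence was read.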
# TGFb inhibitor: TGF-b pathway inhibition. HepG2 CAGA-GFP TGF-b/SMAD3 reporter, GFP fluorescence, 18 h; TGF-beta stimulated, 500 pg/mL final. Potency, µM (top dose mostly 46.1 µM), for the others: at the highest dose activity, negative = inhibition, actives largely listed as inhibitors. actives 1.2% (n = 410,000). AID 588855; also: potency is read from the fitted curve at half-maximal effect; % is scaled to controls: 0 for no effect and ±100 for the full control effect; nearly all actives have a fitted effect of over 65% in size
#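 Read-out: total well GFP (ex488/em500-530) summed from mean per-cell fluorescence. Cells: HEPG2 CAGA-GFP, 1% FBS DMEM, 18 h at 37 degrees C with 500 pg/mL final TGF-beta. Unstimulated wells served as the full-inhibition control; stimulated DMSO wells = 0%.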
# HepG2 tox: counter-screen for TGF-b inhibitors: cytotoxicity in HepG2 cells; HepG2 CAGA-GFP viability, ATP luminescence, 18 h; Potency, µM (doses to about 46.1 µM), for the others: at the highest dose activity change, negative = cytotoxicity, usual class: cytotoxic; actives 0.76% (n = 410,000); also: potency is read from the fitted curve at half-maximal effect
#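 CellTiter-Glo luminescence gave cytotoxicity after 18 hours at 37 degrees C. The cells were HepG2 CAGA-GFP in 1% FBS DMEM, stimulated with 500 pg/mL TGF-beta after compound addition. %Activity was normalised to no-cell wells (complete cell-killing) and DMSO (no toxicity), and curves were fitted and classified.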
# ATXN2 expr inh: reduces ATXN2 reporter expression in HEK-293 cells; HEK-293 ATXN2-luciferase reporter, luminescence, 24 h; Potency, µM (highest dose often 57 µM), for inactives: top-dose activity change, negative = inhibition, actives largely listed as inhibitors; actives 0.72% (n = 360,000); AID 1745845; also: potency is read from the fitted curve at half-maximal effect; % is scaled to controls: 0 for no effect and ±100 for the full control effect; nearly all actives have a fitted effect of over 55% in size
#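 ATXN2-luciferase reporter cells (luciferase flanked by upstream and downstream ATXN2 gene portions) were treated 24 h at 37 °C with compounds at up to 57 uM. SteadyGlo luminescence gave expression; GF-AFC fluorescence gave viability.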
# ATXN viability: cell viability loss in ATXN counter-screen; S2 cells (HEK-293 line with an ATXN2-luciferase reporter) viability, CellTiter-Fluor protease fluorescence, 24 h; Potency, µM (top dose mostly 56.7 µM), hits mostly cytotoxic; actives 0.49% (n = 400,000); AID 651635; also: potency is read from the fitted curve at half-maximal effect; nearly all actives have a fitted effect of over 40% in size
# DRD3 antagonist: D3 dopamine receptor (human) antagonism; P35462; AID 652054; max response, negative = inhibition, %; actives 2.5% (n = 360,000); D3R cells, DiscoveRx beta-arrestin luminescence, antagonist mode; active compounds read low; in the data active = max response below about -50%; inconclusive = no clear call, values can overlap the other calls; also: % is scaled to controls: 0 for no effect and ±100 for the full control effect
#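 Cells expressing the human receptor were seeded at 1500 cells/well, incubated overnight at 37 degrees C in 5% CO2, then exposed to library compounds with dopamine controls for 90 minutes at 37 degrees C before luminescent detection.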
# * hit, by the source's call; i = inactive; ? = inconclusive; nt = no result given; [ ] = dose if it differs, or a comment. Unless noted, calls follow the shape of the dose curve; as a rule, active = well fitted curve in the direction sought with a large enough effect; inconclusive = small, poorly fitted or top-dose-only effect, or another doubt; inactive = no such curve, though single readings can be large; an effect the other way counts as inactive or inconclusive.
SMILES,DRD3 agonist,TGFb inhibitor,HepG2 tox,ATXN2 expr inh,ATXN viability,DRD3 antagonist
CC(C)CNC(=O)COC(=O)c1c2c(nc3ccccc13)/C(=C\c1cccs1)CC2,11,-13%,-31%,21%,nt,44
Cn1c(N/N=C/c2c[nH]c3ccccc23)nc2ccccc21,-3,?,-102%,10%,?,12
COc1ccc(NC(=O)c2cccc(N3C(=O)c4cccc([N+](=O)[O-])c4C3=O)c2)cc1,-4,-4%,0%,15%,i,-8
COc1ccccc1CNC(=O)CSc1nc(=O)[nH]c2c1CCC2,8,1%,-2%,nt,nt,nt
O=[N+]([O-])c1ccc(-n2nnnc2-c2ccccc2)c([N+](=O)[O-])c1,2,10µM*,16µM*,?,?,-10
CCN1CCN(CC(O)COCc2ccccc2)CC1 (stereo unspecified),-4,-4%,1%,1%,i,2
CC(=O)Nc1ccc(NC(=O)CN2CCN(c3ccccn3)CC2)cc1,11,3%,3%,4%,i,0
COc1cc(C(c2sc3nc(C)nn3c2O)N2CCC3(CC2)OCCO3)cc(OC)c1OC (stereo unspecified),2,-4%,-7%,2%,i,-51*
C=CC(=O)Nc1cccc(Oc2cc(Cl)nc3[nH]ccc23)c1,12,?,-21%,?,18µM*,2
COc1cc(NC(=O)c2cc(-c3cccc(OC)c3)n[nH]2)cc(OC)c1,-17,25%,-25%,-23%,?,nt
CC(NC(=O)c1ccco1)c1nnc2n1CCN(Cc1ccc(N(C)C)cc1)CC2 (stereo unspecified),nt,nt,nt,nt,i,nt
O=C(Nc1cc(Cl)cc(Cl)c1)c1ccc(F)c(S(=O)(=O)N2CCc3ccccc32)c1,-5,4µM*,-76%,nt,nt,nt
CN1CCN(CCn2c(=S)[nH]c3ccccc3c2=O)CC1,-6,1%,-2%,11%,i,14
COc1ccc(-c2csc(NC(=O)C3CCN(c4ncnc5sc(C)c(C)c45)CC3)n2)cc1OC,47*,-24%,-9%,7.9µM*,i,56
CN(C)CCCNc1oc(-c2ccccc2Cl)nc1S(=O)(=O)c1ccccc1,-21,0%,-29%,-25%,i,-72*
COc1ccc([N+](=O)[O-])cc1NCc1cccc([N+](=O)[O-])c1,-10,-7%,12%,-38%[11.3 µM],i,-53*
CCc1ccccc1NC(=O)Nc1nnc(N(C)Cc2ccccc2)s1,5,13µM*,-13%,nt,nt,nt
CCc1cccc(NC(=O)CN(C)S(=O)(=O)c2ccc3c(c2)n(C)c(=O)c(=O)n3C)c1,2,-6%,-2%,12%,i,nt
Cc1ccc2c(c1)/C(=C/c1ccc(F)cc1)C(=O)N2,-6,?,10µM*,nt,?,-21
Cc1cc2n(n1)CCC(=O)N2Cc1ccc(C(=O)Nc2ccc(F)cc2F)cc1,-19,-23%,-27%,nt,nt,nt
CCc1cccc(C)c1NC(=O)CN1C(=O)C2(SCC(=O)N2c2cc(C)cc(C)c2)c2ccccc21 (stereo unspecified),0,-8%,1%,-1%,i,nt
COc1cc(/C=C/c2nc(-c3ccccc3O)n[nH]2)cc(OC)c1OC,3,?,11µM*,-9%,i,7
CSCCC(c1nnnn1-c1c(C)cccc1C)N1CCN(C/C=C/c2ccccc2)CC1 (stereo unspecified),-14,?,-44%,-27%,i,-95*
COc1ccc(NC(=O)c2nc(SC)ncc2Cl)cc1,0,4%,-18%,-6%,i,-5
COc1ccc(C(Nc2cc(C)ccn2)c2ccc3ccc(C)nc3c2O)cc1 (stereo unspecified),-35,1%,5%,1%,i,-77*

# Screening results as filed in PubChem.
